# USP28 block: inhibitors of human USP28 deubiquitinase; Ubiquitin carboxyl-terminal hydrolase 28 (Homo sapiens), Q96RU2; 47,000 compounds, 3% hits; inhibition, % at 25 µM; purified USP28, Ub-rhodamine cleavage fluorescence, 30 min
# USP30 block: inhibitors of human USP30 deubiquitinase; AID 1645860, 2021; purified USP30, Ub-rhodamine cleavage fluorescence; Ubiquitin carboxyl-terminal hydrolase 30 (Homo sapiens), Q70CQ3; 47,000 compounds, 5.3% hits; inhibition, % at 25 µM
# Target sequence (Q70CQ3 whole entry, looked up): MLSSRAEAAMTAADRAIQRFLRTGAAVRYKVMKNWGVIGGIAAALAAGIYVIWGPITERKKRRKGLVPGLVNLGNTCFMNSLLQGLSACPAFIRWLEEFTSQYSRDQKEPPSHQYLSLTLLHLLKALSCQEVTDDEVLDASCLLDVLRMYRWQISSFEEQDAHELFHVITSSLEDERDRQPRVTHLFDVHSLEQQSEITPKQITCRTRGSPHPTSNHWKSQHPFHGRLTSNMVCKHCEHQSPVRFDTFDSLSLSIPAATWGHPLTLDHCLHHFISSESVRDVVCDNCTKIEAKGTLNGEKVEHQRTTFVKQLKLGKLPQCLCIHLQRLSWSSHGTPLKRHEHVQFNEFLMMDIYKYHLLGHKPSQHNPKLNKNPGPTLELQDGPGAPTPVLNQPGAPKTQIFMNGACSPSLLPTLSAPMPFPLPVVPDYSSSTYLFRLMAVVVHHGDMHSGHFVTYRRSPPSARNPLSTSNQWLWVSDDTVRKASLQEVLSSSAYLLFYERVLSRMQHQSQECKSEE
# USP17 inh: inhibitors of human USP17 deubiquitinase; purified USP17, Ub-rhodamine cleavage fluorescence, 3 h; 47,000 compounds, 6.5% hits; inhibition, % at 50 µM; Ubiquitin carboxyl-terminal hydrolase 17-like protein 5 (Homo sapiens), A8MUK1
# Hits are given with their value; 0 = inactive; - = no result given. Compounds with a hit are over-represented: about 11% of the library has one in this group of screens. No stated cut-off is given here; in the data, active means inhibition above about 30%; inactive means the rest.
SMILES,USP28 block,USP30 block,USP17 inh
Cc1cc(NC(=O)CCn2ccc(=O)[nH]c2=O)ccc1C(C)C,0,0,0
O=C(NC1CCCc2ccccc21)c1cc(=O)[nH]c2ccccc12 (centres undefined),0,0,41
O=C(c1cccn1Cc1noc(-c2ccccc2)n1)N1CCCC1,0,0,0
COc1cccc(NC(=O)c2ccc(=O)n(Cc3ccc(F)cc3)c2)c1,0,0,0
O=C(C(Sc1ccccc1)c1ccccc1)N1CCN(c2cccc(C(F)(F)F)c2)CC1 (centres undefined),0,30.7,-
COc1ccccc1CNC(=O)Cc1cc(-c2ccc(F)cc2)on1,0,0,0
CCOc1ccccc1CNC(=O)Cc1c(C)n[nH]c1C,0,0,0
CCOc1ccccc1NC(=O)Nc1cccn2ncnc12,0,0,0
Nc1nc(N2CCOCC2)ncc1C(=O)NCc1ccccc1,0,0,0
Cc1sc2nc(C(C)C)n(C3CCN(C(=O)C4CCCO4)CC3)c(=O)c2c1C (centres undefined),0,0,0
Cc1cccc(NC(=O)Cn2cc(-c3nc(C4CC4)no3)ccc2=O)c1,0,0,0
O=C(CCc1nnc2n(CCc3ccccc3)c(=O)c3ccccc3n12)NCc1ccccn1,0,0,0
O=C(N[C@@H]1CC[C@@H](Oc2cccc(F)c2)[C@@H](O)[C@@H]1O)c1cccnn1,0,0,0
CCC(C)C1NC(=O)C(CCC(N)=O)N(C)C(=O)C(C(C)C)N(C)C(=O)CNC(=O)C2CCCN2C(=O)C(Cc2ccccc2)NC(=O)C(C(C)CC)OC(=O)C(CCC(=O)O)N(C)C(=O)C(C(C)C)NC(=O)C2CCCCN2C1=O (centres undefined),0,0,0
COc1cc(Cl)ccc1-c1nc(-c2ccn3cnnc3c2)no1,0,0,0
O=C(Nc1nc2c(s1)CCCCC2)c1cn2cccnc2n1,0,0,0
CCC(C)(C)NC(=O)CN1C(=O)NC(C)(c2cc3ccccc3o2)C1=O (centres undefined),0,0,0
O=C(Cc1ccc(F)cc1)N1CCc2[nH]nc(-c3ccccc3)c2C1,0,0,0
Cc1cccc(OCC(=O)N(c2nc3ccccc3s2)c2ccccc2C)c1,0,0,0
O=C(Nc1nc2c(s1)CCC2)c1cccc(N2CCNC2=O)c1,31,0,42
COc1cccc(-c2ccccc2NC(=O)C2CCN(CC3CCCCC3)CC2)c1,0,0,0
Cc1nc2ccccc2n1CC(=O)OCc1ccc(C#N)cc1,0,0,0
O=S(=O)(c1ccc(F)cc1)N1CCN(c2nnnn2-c2ccccc2)CC1,0,0,0
CC(=O)N1CCCC(c2cncc(-c3cccc(C(=O)O)c3)n2)C1 (centres undefined),0,0,-
O=C(CCC1=NS(=O)(=O)c2ccc(C(F)(F)F)cc2N1)NCc1ccccc1,0,0,0
SMILES,USP28 block,USP30 block,USP17 inh
CN1CCc2c(sc3nc(SCC(=O)Nc4nccs4)nc(N)c23)C1,-,-,38
O=C(Nc1nc2c(s1)CN(C(=O)c1cc(-c3ccco3)on1)CC2)C1CCCO1 (centres undefined),0,0,33.3
CCN(CC)C(=O)c1ncn2c1CN(CCC(C)C)S(=O)(=O)c1ccccc1-2,0,0,0
COc1cccc2[nH]c(C(=O)N3CCC(n4c(C)nc5cccnc54)CC3)cc12,0,0,0
Cc1ccc(C)c(C(=O)NCc2noc(-c3ccccc3)n2)c1,0,0,0
CCN(CC)c1ccc2ccc(C(=O)N3CCCC3)cn12,0,0,0
CCOc1ccccc1-c1cc(NC(=O)c2cc3ccc4cccnc4c3[nH]2)on1,0,88,68
Cc1cc(-c2nnc(C3CC3)o2)c(C)n1CC(=O)Nc1ccccc1,-,-,0
Cc1noc(-c2cccn(Cc3noc(-c4ccccc4C)n3)c2=O)n1,0,0,0
COc1ccc(-c2nc(-c3cn(-c4cccc(Cl)c4)nn3)no2)c(OC)c1,-,-,65
Cc1c(C(=O)Nc2cccc(C(F)(F)F)c2)cnn1-c1ccccn1,0,0,55
Cn1c(=O)c2c(SCC(=O)NCc3ccc4c(c3)OCO4)nc(-c3ccc([N+](=O)[O-])cc3)nc2n(C)c1=O,0,31,0
O=C(CCCn1c(=O)[nH]c2cc(Cl)ccc2c1=O)N1CCc2ccccc2C1,0,0,55
O=C(Cn1cnc2cc([N+](=O)[O-])ccc2c1=O)NCc1ccc2c(c1)OCO2,0,0,0
O=C(NCCc1c[nH]c2ccccc12)C(=O)Nc1cccc2ncccc12,0,0,42
O=C(CCc1ccccc1)NC(c1ccccc1)c1ccccc1,0,0,0
CC(=O)C1=C(C)Nc2nc3ccccc3n2C1c1cccs1 (centres undefined),0,49.4,37.5
CCn1nc(-n2cnnc2)c(NS(=O)(=O)c2ccc(C)c(C)c2)c1C,0,0,0
CCOc1ccc(C(=O)Cc2cc(OC)c(OC)cc2Br)cc1OCC,-,-,0
CCC1OC(=O)C(C)C(=O)C(C)C(OC2OC(C)CC(N(C)C)C2O)C(C)CC(C)C(=O)/C=C/C1(C)O (centres undefined),0,0,0
CC(C)Cc1ccc(/C=C/C(=O)Nc2ccc3c(c2)OCCO3)cc1,0,0,0
COc1ccccc1NC(=O)NCCc1cn(C)c2ncccc12,37,0,0
O=S(=O)(Nc1nc2ccccc2nc1NCc1ccc2c(c1)OCO2)c1ccc(F)cc1,0,0,0
O=C1N[C@H]2OCC[C@H]2[C@H](C2CCN(C(=O)c3ccc(=O)[nH]c3)CC2)N1,0,0,0
O=C(Cc1cc(-c2ccc(F)cc2)on1)NCc1ccccc1,0,0,60
SMILES,USP28 block,USP30 block,USP17 inh
Cc1cc(C(=O)N2CC(C(=O)Nc3cc(C(F)(F)F)ccc3Cl)C2)no1,0,70,41
CCOc1cc2[nH]c(=O)n(Cc3ccc(C(=O)NCCCN4CCC(C)CC4)cc3)c(=O)c2cc1OCC,0,35,0
Cc1ccc(-n2ccc(=O)c(-c3nc(-c4ccccc4F)no3)n2)cc1,0,0,0
Cc1ccc(-n2c(=O)[nH]c3c(c2=O)C(C)(C)Cc2ccccc2-3)cc1,0,0,0
O=C(CSc1nnnn1Cc1ccc2c(c1)OCO2)N1CCCC1,-,-,0
Cc1ncccc1NC(=O)[C@H]1CO[C@H]2CCN(Cc3ccoc3)C[C@H]2C1,0,0,0
O=C(NCc1noc(COc2ccccc2)n1)C1CCCC1,0,0,0
Cc1cc(F)ccc1NC(=O)COc1ccccc1-c1nnc(-c2ccccc2)o1,0,0,0
c1ccc(-c2noc(-c3ccc(N4CCC(N5CCCCC5)CC4)nn3)n2)cc1,0,0,0
COC(=O)c1ccc(NC(=O)CCc2nnc3ccc(N4CCOCC4)nn23)cc1,0,0,31
O=C1CC[C@]2(CCCN(C(=O)Cc3ccc4c(c3)OCCO4)[C@@H]2c2cccc(F)c2)N1,0,0,-
CC(C)(C)c1ccc(NC(=O)c2ccc3c(c2)S(=O)(=O)N=C2CCCCCN23)cc1,0,0,0
N#Cc1ccc(OCc2noc(-c3ccc(F)cc3)n2)cc1,0,0,0
COc1cccc2cc(-c3csc(N)n3)oc12,0,0,0
